# Screens as filed in PubChem BioAssay.
# The list is not random: actives were taken first. Their share in the collection is about 2.7%.
# ERG-DNA inh = inhibitors of human ERG Ets domain-DNA interaction | 370,000 compounds, 0.028% hits | P11308 | AID 624246 | fluorescence polarization, His-ERG Ets domain / labelled DNA | Potency, µM (series often up to 76.9 µM), for the others: at the highest dose FP activity, negative = inhibition, usual class: inhibitors; active = well fitted inhibition curve with a large enough effect in the polarisation, with a control signal flat; inconclusive = small, poorly fitted or top-dose-only effect, or effect the other way, or a change in a side signal; inactive = no such curve, though single readings can be large or run the other way; the % refers to the polarisation;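 also: polarization taken with two DNA probes labelled with fluorescein and Texas red; potency is read from the fitted curve at half-maximal effect; % of control where 0% means no effect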
#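 His-tagged ERG Ets domain (1 uM in the protein solution; 300mM KCl, 50mM Tris-HCl, 1mM EDTA, 1mM DTT, pH 7.5) received compound, then a probe mix of 5 nM fluorescein-DNA and 100nM Texas-615-DNA. Fluorescence polarization was read for both dyes.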
# A549 viability = A549 cytotoxicity, counter-screen for Nrf2 inhibitors. 390,000 compounds, 0.16% hits. A549 ARE-Fluc cells, CellTiter-Fluor viability, 18-24 h. Potency, µM (series often up to 46 µM), for the others: top-dose activity change, negative = cytotoxicity, hits mostly inhibitors. AID 504648; also: potency is read from the fitted curve at half-maximal effect; % is scaled to controls: 0 for no effect and ±100 for the full control effect
#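 A549 ARE_Fluc cells in 5% FBS OPTI-MEM were exposed to compounds in concentration-response for 18-24 h at 37 deg C. Viability was read by CellTiter-Fluor fluorescence (Ex 405/Em 525) after 30 min, before the luciferase read.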
# Nrf2 block = Nrf2 pathway inhibition; 360,000 compounds, 2.1% hits; Potency, µM (titrated, usually from 46 µM), for the others: at the top dose activity change, negative = inhibition, most hits filed as inhibitors; A549 ARE-Fluc reporter, luciferase luminescence, 18-24 h; also: potency is read from the fitted curve at half-maximal effect; % is scaled to controls: 0 for no effect and ±100 for the full control effect; nearly all actives have a fitted effect of over 60% in size
#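 Cells were seeded and rested 2 h, then exposed to compounds for 18-24 h. CellTiter-Fluor was read first as a viability measure. BugLite was added 15 min before the final luminescent read of ARE-luciferase activity in A549 cells.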
# Nrf2 activator = activators of Nrf2 (ARE) signaling. Potency, µM (titrated, usually from 46.1 µM), for inactives: at the top dose activation, hits mostly activators. 410,000 compounds, 0.31% hits. AREc32 ARE-luciferase reporter (MCF7-derived line), luminescence, 24 h; also: potency is read from the fitted curve at half-maximal effect; % of control where 0% means no effect; nearly all actives have a fitted effect of over 65% in size
#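 Quantitative high-throughput format: AREc32 reporter cells, 1000 per well, received compound by pin transfer and were incubated 24 hr at 37 deg C, 5% CO2, before Steady-Glo luminescence detection.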
# ALOX12 inh = inhibitors of human 12S-lipoxygenase ALOX12; P18054; purified 12hLO, xylenol orange hydroperoxide absorbance; Potency, µM (highest dose often 108 µM), inactives show at the top dose activity change, negative = inhibition, actives largely listed as inhibitors; 580,000 compounds, 1.1% hits; AID 1671190; also: potency is read from the fitted curve at half-maximal effect; % is scaled to controls: 0 for no effect and ±100 for the full control effect
# Target sequence (P18054 whole entry, looked up): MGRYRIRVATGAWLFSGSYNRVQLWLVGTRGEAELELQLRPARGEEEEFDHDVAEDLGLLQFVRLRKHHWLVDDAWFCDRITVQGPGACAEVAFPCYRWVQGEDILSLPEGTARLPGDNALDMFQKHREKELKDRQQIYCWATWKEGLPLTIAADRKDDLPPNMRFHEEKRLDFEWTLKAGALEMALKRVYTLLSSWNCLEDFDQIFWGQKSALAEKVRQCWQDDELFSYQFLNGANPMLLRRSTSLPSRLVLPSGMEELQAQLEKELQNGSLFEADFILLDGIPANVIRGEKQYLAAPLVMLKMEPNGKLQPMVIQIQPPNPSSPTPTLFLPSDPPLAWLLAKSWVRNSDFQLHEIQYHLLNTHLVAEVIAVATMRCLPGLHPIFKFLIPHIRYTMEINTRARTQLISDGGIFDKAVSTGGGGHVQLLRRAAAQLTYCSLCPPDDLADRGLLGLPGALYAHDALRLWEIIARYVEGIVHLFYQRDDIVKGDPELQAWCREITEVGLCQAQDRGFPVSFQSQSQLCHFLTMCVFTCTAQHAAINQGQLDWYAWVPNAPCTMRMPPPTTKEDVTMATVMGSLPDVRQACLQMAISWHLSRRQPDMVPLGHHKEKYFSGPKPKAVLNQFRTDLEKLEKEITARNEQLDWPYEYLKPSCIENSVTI
#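 Purified human 12hLO (150 nM final) in 25 mM Hepes, 0.01% Triton X-100, pH 7.0 was preincubated 15 min at room temperature with compound. Then 40 uM arachidonic acid was added, 30 min. Hydroperoxide was read by Fe-XO absorbance ratio 573/405 nm.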
# LDHA inh = inhibitors of human lactate dehydrogenase A. P00338. AID 1347041. 480,000 compounds, 0.15% hits. purified LDHA, NADH/diaphorase-resazurin fluorescence; hits give low values. activity change, % (values are at about 110 or 230 µM); in the data active = activity change below about -30%; inconclusive = mostly about -25% to -30%;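 also: plate controls were DMSO wells for no effect and wells without enzyme for full effect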
#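 LDH5 2 nM; NADH 0.06 mM, pyruvate 0.2 mM; 200 mM Tris pH 7.4, EDTA, Tween-20; 5 min RT. Detection: diaphorase 0.133 mg/mL + resazurin 37 µM, fluorescence ex540/em590 at 0 and 20 min; normalized to enzyme-free and DMSO wells.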
# Starred values were filed as active, the others as inactive; ? = inconclusive; . = no result shown; [ ] = dose if it differs, or a comment. Unless noted, calls follow the shape of the dose curve; as a rule, active = well fitted curve in the direction sought with a large enough effect; inconclusive = small, poorly fitted or top-dose-only effect, or another doubt; inactive = no such curve, though single readings can be large; an effect the other way counts as inactive or inconclusive.
SMILES,ERG-DNA inh,A549 viability,Nrf2 block,Nrf2 activator,ALOX12 inh,LDHA inh
COc1cccc2cc(C(=O)Nc3ccc(CC(=O)O)cc3)c(=O)oc12,4%,-12%,1.5µM*,-4%,?,-1
c1ccc2c(c1)[nH]c1c(NCC3CCCO3)ncnc12 (configuration not stated),-4%,-3%,15µM*,6%,354%,-17
COc1ccc(C(=S)N2CCOCC2)cc1OC(=O)c1ccc([N+](=O)[O-])cc1,6%,-4%,5%,0%,25µM*,7
O=C(Cc1ccc([N+](=O)[O-])cc1)NCC1CCCO1 (configuration not stated),-8%,4%,10%,0%,42%,-1
CC1CN(S(=O)(=O)c2cccc(C(=O)NN3CCN(C)CC3)c2)CC(C)O1 (configuration not stated),.,-3%,2%,0%,-11%,-3
COCCN1C(=O)/C(=C/c2ccc(OCc3ccc(C(=O)O)cc3)c(OC)c2)SC1=Nc1ccccc1,0%,21µM*,?,0%,?,-1
CC(=O)c1c(N2CCCCC2)nc(=S)n(Cc2ccccc2)c1C,15%,2%,-11%,0%,-25%,-8
CNc1nc(-c2sc3ccccc3c2C)cs1,.,.,.,.,?,-4
O=C(NC(=S)NCc1ccc2c(c1)OCO2)c1ccccc1,12%,-5%,2%,0%,16µM*,-10
Cc1nc(Nc2ccccc2O)c2oc3ccccc3c2n1,5%,10%,7%,19%,?,-1
CCOC(=O)N/N=C1\c2ccccc2C2(O)NC(=O)NC12O (configuration not stated),.,.,.,.,0%,15
Cc1c(-c2nc(-c3ccncc3)no2)cccc1[N+](=O)[O-],0%,13%,12%,11µM*,70%,-3
COc1cccc(-c2nnc(NC(=O)c3ccc(S(=O)(=O)N4CC(C)OC(C)C4)cc3)o2)c1 (configuration not stated),-3%,-23%,9.2µM*,0%,-3%,-1
Fc1c(F)c(F)c(N/N=C/c2c[nH]c3ccccc23)c(F)c1F,-4%,-5%,-6%,13µM*,?,3
COc1nccnc1NS(=O)(=O)c1ccc(NC(=S)NC(=O)c2cccc(F)c2)cc1,.,1%,2%,4%,?,-11
CCc1ccc2oc(C(=O)N(Cc3ccc(Cl)cc3)C3CCS(=O)(=O)C3)cc(=O)c2c1 (configuration not stated),.,.,.,.,-1%,-1
O=C(Nc1ccc2ncccc2c1)c1ccccc1Cl,0%,16%,10%,13%,45µM*,-42*
CC(=O)N1N=C(c2ccc(Br)cc2)OC1(C)CC(=O)Nc1ccccc1 (configuration not stated),7%,?,23µM*,1%,?,3
CC(=O)Nc1ccc(Sc2ccccc2C(=O)O)cn1,-3%,0%,22%,0%,2µM*,-12
Cc1cc(Cl)ccc1OCC(=O)Nc1ccc(N2CCN(C(=O)c3cccs3)CC2)cc1,.,.,.,.,5%,6
N#Cc1cc2c(nc1N1CCN(C(C(=O)O)c3c[nH]c4ccc(Cl)cc34)CC1)CCCC2 (configuration not stated),.,.,.,.,-2%,-2
CN(C)S(=O)(=O)c1cccc(NC(=S)N/N=C/c2cccc(O)c2)c1,6%,-7%,4%,2%,-8%,-1
CCCn1nc(C(=O)Nc2ccc(F)c(S(=O)(=O)N3CCOCC3)c2)c2ccccc2c1=O,.,.,.,.,?,14
c1ccc(-c2ccc(CNCCN3CCCC3)cc2)cc1,.,.,.,.,-26%,4
Cc1cc(O)c(C(=O)/C=C/c2ccccc2O)c(=O)o1,8%,-10%,1%,15%,-9%,1
SMILES,ERG-DNA inh,A549 viability,Nrf2 block,Nrf2 activator,ALOX12 inh,LDHA inh
COc1ccc(-c2csc3ncnc(N4CCN(c5ccccc5OC)CC4)c23)cc1,0%,?,23µM*,1%,-2%,-6
O=S(=O)(NC1=NCN(Cc2cccnc2)CN1)c1ccccc1,.,.,.,.,1%,1
CCOc1cc(/C=N/N=C(\N)c2nonc2N)cc(Br)c1OCc1cccc2ccccc12,0%,?,21µM*,4%,0%,-8
OC(COc1ccccc1)CN1CCC(Cc2ccccc2)CC1 (configuration not stated),-3%,?,12%,2%,7.9µM*,-1
Cc1ccc(S(=O)(=O)CCC(=O)Nc2nc(-c3ccccn3)cs2)cc1,-5%,-12%,21µM*,14µM*,183%,-1
Cc1ccc(S(=O)(=O)N2CCOCC2)cc1NC(=O)CSc1nc2ccc(Cl)cc2[nH]1,.,.,.,.,-28%,21
Cc1ccc(-c2noc(-c3cn(CC(=O)NCc4cccs4)c4nc(C)ccc4c3=O)n2)cc1,.,.,.,.,-1%,2
O=C(Nc1ccc2cc[nH]c2c1)C(=O)NC1CCCCC1,.,.,.,.,-22%,2
O=C(Nc1nnc(-c2ccco2)o1)c1ccc([N+](=O)[O-])s1,-2%,?,21µM*,2%,?,-9
O=[N+]([O-])c1ccc(Sc2cccc[n+]2[O-])c2nonc12,-6%,18µM*,?,-3%,-42%,54
N#C/C(=C\c1ccc[nH]1)C(=O)Nc1ccccc1F,-15%,-9%,?,11µM*,-23%,-18
O=C(Nc1ccc(S(=O)(=O)N2CCCCC2)cc1)c1ccncc1,-4%,-1%,?,0%,0%,0
CC(C)CCC(CCNC(C)c1cccs1)C1CCOC(C)(C)C1 (configuration not stated),.,.,.,.,1.8µM*,-3
O=C(CN1c2cccc3cccc(c23)S1(=O)=O)Nc1ccc(S(=O)(=O)N2CCCC2)cc1,.,.,.,.,?,21
CCC(=O)Nc1ccccc1-c1nnc(SCC(=O)Nc2cc(Cl)ccc2Cl)[nH]c1=O,.,.,.,.,?,-8
Cc1ccc(NC2=C/C(=N\S(=O)(=O)c3cccs3)c3ccccc3C2=O)c(C)c1,-8%,18µM*,?,-2%,.,28
Cc1ccc(-n2c(C)cc(C(=O)COc3cccnc3[N+](=O)[O-])c2C)cc1,3%,-22%,3.3µM*,0%,-25%,2
COc1ccc(S(=O)(=O)N2CCCCC2)cc1NC(=O)CNc1ccccc1C(C)=O,0%,1%,?,0%,387%,-4
O=C(c1cccs1)N1CCN(c2nc3ccccc3s2)CC1,2%,1%,?,0%,-1%,-7
COc1ccc2cc(CCNC(=O)c3cc4ccccc4o3)c(=O)[nH]c2c1,6%,-11%,10µM*,0%,0%,-5
COc1cc(C(=O)N2CCN(C3CCCCC3)CC2)cc(OC)c1OC,6%,-2%,-2%,0%,2%,-10
N#Cc1ccc(-c2nc(C3CC(=O)N(c4ccc(Cl)cc4)C3)no2)cc1 (configuration not stated),.,.,.,.,13µM*,.
